Test [1] can be described thus: qHTS assay for small molecule agonists of the p53 signaling pathway - cell viability (AID 651633; calls by dose curve; also: nearly all actives have a fitted effect of over 30% in size; also: potency is read from the fitted curve at half-maximal effect). The procedure, abridged: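 Viability counter-read: CellTiter-Glo luminescence (30 min, room temperature) in the same p53RE-bla plates. These plates had been exposed to compounds for 16 h at 37 C.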
In general terms: qHTS replaces the single test concentration by a dilution series.

Test [2] is described as follows: qHTS assay to test for compound auto fluorescence at 590 nm (red) in HepG2 cells (AID 720674). The procedure, abridged: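 Red autofluorescence (Ex/Em 540/590 nm, Rose Bengal sodium equivalents) was measured in HepG2 cells, 2,000 per well in MEM plus 10% FBS, plated overnight at 37 C. Readings were taken 1 hr after adding 23 nL compound or DMSO, at 37 C and 5% CO2.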

A short description of test [3]: qHTS assay to test for compound auto fluorescence at 460 nm (blue) in HEK293 cells (AID 720678). The procedure, abridged:
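Blue-channel (Ex/Em 405/460 nm) intensity measured in HEK293 cultures after overnight compound exposure at 37C; signal expressed relative to triamterene. Cells plated 2,000 per well in 10% dialyzed FBS medium and allowed 4-5 hr to attach.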

Test [4] can be described thus: qHTS assay to test for compound auto fluorescence at 535 nm (green) in HepG2 cell free culture (AID 720686).
A short description of test [5]: qHTS assay to identify small molecule antagonists of the glucocorticoid receptor (GR) signaling pathway - cell viability counter screen (AID 720693). Also: nearly all actives have a fitted effect of over 55% in size. Also: potency is read from the fitted curve at half-maximal effect.
Test [6] is described as follows: qHTS assay for identifying genotoxic compounds that show differential cytotoxicity against isogenic chicken DT40 cell lines with known DNA damage response pathways - wild type cell line (AID 743012). Also: nearly all actives have a fitted effect of over 60% in size. Also: potency is read from the fitted curve at half-maximal effect. The procedure, abridged: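 Viability by ATP luminescence (CellTiter-Glo, 30 min RT) after 40 h compound treatment at 37 C/5% CO2, using 300 parental DNA repair-proficient DT40 cells per well.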

Test [7] can be described thus: qHTS assay for identifying genotoxic compounds that show differential cytotoxicity against isogenic chicken DT40 cell lines with known DNA damage response pathways - Rev3 mutant cell line (AID 743014). Also: nearly all actives have a fitted effect of over 55% in size.
Test [8] can be described thus: qHTS assay to identify small molecule antagonists of the androgen receptor (AR) signaling pathway - cell viability counter screen (AID 743033; also: nearly all actives have a fitted effect of over 45% in size; also: potency is read from the fitted curve at half-maximal effect).
Test [9] can be described thus: qHTS assay to identify small molecule antagonists of the thyroid receptor (TR) signaling pathway - cell viability counter screen (AID 743064). Also: nearly all actives have a fitted effect of over 50% in size. Also: potency is read from the fitted curve at half-maximal effect. The procedure, abridged: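 GH3.TRE-Luc cells, 4 h pre-plating; cpd + T3 1 nM final; 37 °C 23.5 h; CellTiter-Fluor 30 min; fluorescence read.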
Test [10] has as its system thyroid hormone receptor (rat, GH3 cells). Nature of the test: qHTS assay to identify small molecule agonists of the thyroid receptor (TR) signaling pathway (AID 743066; calls by dose curve).
Test [11] in a line: qHTS assay to identify small molecule antagonists of the estrogen receptor alpha (ER-alpha) signaling pathway - cell viability counter screen (AID 743074; calls by dose curve;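 also: HEK293 cells carrying ER-alpha-UAS-bla reporter stimulated with 17beta-estradiol; nearly all actives have a fitted effect of over 45% in size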; also: potency is read from the fitted curve at half-maximal effect).
Test [12] addresses Estrogen receptor (Homo sapiens) (UniProt P03372). Kind of test: qHTS assay to identify small molecule agonists of the estrogen receptor alpha (ER-alpha) signaling pathway (AID 743075; calls by dose curve;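 also: HEK293 GripTite cells with ER-alpha and UAS-driven beta-lactamase reporter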; also: potency is read from the fitted curve at half-maximal effect).
For test [13] the target is unchanged. Kind of test: qHTS assay to identify small molecule agonists of the estrogen receptor alpha (ER-alpha) signaling pathway using the BG1 cell line (AID 743079). Also: nearly all actives have a fitted effect of over 20% in size. Also: potency is read from the fitted curve at half-maximal effect.
The target in test [14] is Peroxisome proliferator-activated receptor gamma (Homo sapiens) (UniProt P37231). Nature of the test: qHTS assay to identify small molecule agonists of the peroxisome proliferator-activated receptor gamma (PPARg) signaling pathway (AID 743094; active = well fitted activation curve with a large enough effect in the signal ratio in the repeat runs, not every such curve was filed as active; inconclusive = weak or mixed curves, or effect the other way; inactive = no such curve, though single readings can be large or run the other way; the % refers to the signal ratio). The procedure, abridged: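 Agonist activity was taken from a beta-lactamase reporter (FRET substrate, 1 h at room temperature) in HEK293H cells carrying a PPARg UAS-bla construct. Compounds in DMSO were incubated 17 h at 37C after a 5 h cell pre-incubation.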
Sequence of Peroxisome proliferator-activated receptor gamma (Homo sapiens) (P37231 whole entry, looked up): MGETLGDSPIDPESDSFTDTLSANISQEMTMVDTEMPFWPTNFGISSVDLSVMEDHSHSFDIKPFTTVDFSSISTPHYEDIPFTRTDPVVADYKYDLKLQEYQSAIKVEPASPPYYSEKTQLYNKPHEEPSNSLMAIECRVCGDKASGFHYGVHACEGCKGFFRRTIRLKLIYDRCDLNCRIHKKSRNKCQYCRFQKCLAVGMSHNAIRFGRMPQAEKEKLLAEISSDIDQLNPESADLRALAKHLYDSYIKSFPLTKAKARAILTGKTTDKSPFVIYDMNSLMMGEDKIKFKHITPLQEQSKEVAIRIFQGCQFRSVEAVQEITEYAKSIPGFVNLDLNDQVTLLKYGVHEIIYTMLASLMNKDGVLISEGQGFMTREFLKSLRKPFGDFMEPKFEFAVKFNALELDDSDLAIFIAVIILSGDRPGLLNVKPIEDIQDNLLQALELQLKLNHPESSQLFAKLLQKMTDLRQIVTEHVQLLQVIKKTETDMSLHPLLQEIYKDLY

In test [15] the target is Nuclear receptor subfamily 1 group I member 2 (Homo sapiens) (UniProt O75469). Kind of test: CYP3A4 induction through human pregnane X receptor (PXR) by small molecules, qHTS assay (AID 1346984). Also: nearly all actives have a fitted effect of over 40% in size. Also: potency is read from the fitted curve at half-maximal effect. The procedure, abridged:
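Read-out is luminescence after One-Glo addition, following a 3 hr, 37C incubation with Luciferin-IPA CYP3A4 substrate (3uM final). Before that, compounds were on DPX-2 cells (HepG2 co-transfected with PXR element plus CYP3A4-promoter luciferase) for 24 hr at 37C.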

Test [16] shares this target. Nature of the test: Human pregnane X receptor (PXR) activation by small molecules, qHTS assay (AID 1346985). Also: nearly all actives have a fitted effect of over 40% in size. Also: potency is read from the fitted curve at half-maximal effect. An outline of the steps:
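DPX-2 cells (HepG2 co-transfected with a PXR response element and a CYP3A4-promoter luciferase construct) were seeded at 2,000 per well, rested 5 hr at 37C, then exposed to DMSO-dissolved compounds for 24 hr. Activation was read as luciferase luminescence.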

A short description of test [17]: qHTS assay to test for compound auto fluorescence at 590 nm (red) in HEK293 cells (AID 720679). The procedure, abridged:
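Red-channel autofluorescence (Ex/Em 540/590 nm; Rose Bengal sodium reference) was measured after overnight 37C, 5% CO2 exposure of attached HEK293 cells, 2,000 per well in medium with 10% dialyzed FBS.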

A short description of test [18]: qHTS assay to test for compound auto fluorescence at 460 nm (blue) in HepG2 cells (AID 720687). The procedure, abridged:
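Blue-channel autofluorescence (Ex/Em 405/460 nm, triamterene-equivalent) was measured after 1 hr compound exposure at 37 C, 5% CO2. Cells were HepG2, plated overnight at 37 C in MEM plus 10% FBS.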

Test [19] deals with Acetylcholinesterase (Homo sapiens) (UniProt P22303). Nature of the test: Acetylcholinesterase (AChE) small molecule antagonists: enzyme-based qHTS assay (AID 1347397; calls by dose curve; also: nearly all actives have a fitted effect of over 55% in size). The following applies: Potency: AChE enzyme activity inhibition; outcome: AChE enzyme activity inhibition. The procedure, abridged: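 First, recombinant human AChE (50 mU/mL as dispensed) received test compound or DMSO. Second, plates stood 30 min at room temperature. Third, DTNB and acetylthiocholine were added, followed by 10 min at room temperature and colorimetric detection.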
Sequence of Acetylcholinesterase (Homo sapiens) (P22303 whole entry, looked up): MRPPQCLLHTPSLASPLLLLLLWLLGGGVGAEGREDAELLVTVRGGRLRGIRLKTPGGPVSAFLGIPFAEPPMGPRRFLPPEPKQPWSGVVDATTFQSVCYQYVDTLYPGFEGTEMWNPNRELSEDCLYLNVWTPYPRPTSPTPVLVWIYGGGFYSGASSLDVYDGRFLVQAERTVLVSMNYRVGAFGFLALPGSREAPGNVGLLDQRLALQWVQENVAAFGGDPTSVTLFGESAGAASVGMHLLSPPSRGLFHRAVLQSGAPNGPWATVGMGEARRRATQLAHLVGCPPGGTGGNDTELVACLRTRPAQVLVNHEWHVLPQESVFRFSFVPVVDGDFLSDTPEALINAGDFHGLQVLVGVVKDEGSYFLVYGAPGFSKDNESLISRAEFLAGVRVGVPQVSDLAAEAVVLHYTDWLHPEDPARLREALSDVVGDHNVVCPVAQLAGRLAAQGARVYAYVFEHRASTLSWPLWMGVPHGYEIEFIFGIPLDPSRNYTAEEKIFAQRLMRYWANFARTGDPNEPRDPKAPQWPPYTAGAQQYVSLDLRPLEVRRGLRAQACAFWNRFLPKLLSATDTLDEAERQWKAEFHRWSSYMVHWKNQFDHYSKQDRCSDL

For test [20] the target is unchanged. Nature of the test: Acetylcholinesterase (AChE) small molecule antagonists: fluorescence cell-based qHTS assay (AID 1347398; calls by dose curve; also: nearly all actives have a fitted effect of over 50% in size). As to conditions: Potency: AChE activity; outcome: AChE activity. The procedure, abridged: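 Homogeneous quantitative HTS format. SH-SY5Y cells seeded at 2,000 per well settle overnight at 37 C. Compound pretreatment runs 30 min (37 C, 5% CO2); substrate/probe mix then reacts 40 min at RT before reading 490/520 nm.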

SMILES strings stand for the structures. Calls of active or inactive are those of the source. Unless noted, calls follow the shape of the dose curve; as a rule, active = well fitted curve in the direction sought with a large enough effect in the repeat runs; inconclusive = weak or mixed curves; inactive = no such curve, though single readings can be large; an effect the other way counts as inactive or inconclusive.

Sequence of Estrogen receptor (Homo sapiens) (P03372 whole entry, looked up): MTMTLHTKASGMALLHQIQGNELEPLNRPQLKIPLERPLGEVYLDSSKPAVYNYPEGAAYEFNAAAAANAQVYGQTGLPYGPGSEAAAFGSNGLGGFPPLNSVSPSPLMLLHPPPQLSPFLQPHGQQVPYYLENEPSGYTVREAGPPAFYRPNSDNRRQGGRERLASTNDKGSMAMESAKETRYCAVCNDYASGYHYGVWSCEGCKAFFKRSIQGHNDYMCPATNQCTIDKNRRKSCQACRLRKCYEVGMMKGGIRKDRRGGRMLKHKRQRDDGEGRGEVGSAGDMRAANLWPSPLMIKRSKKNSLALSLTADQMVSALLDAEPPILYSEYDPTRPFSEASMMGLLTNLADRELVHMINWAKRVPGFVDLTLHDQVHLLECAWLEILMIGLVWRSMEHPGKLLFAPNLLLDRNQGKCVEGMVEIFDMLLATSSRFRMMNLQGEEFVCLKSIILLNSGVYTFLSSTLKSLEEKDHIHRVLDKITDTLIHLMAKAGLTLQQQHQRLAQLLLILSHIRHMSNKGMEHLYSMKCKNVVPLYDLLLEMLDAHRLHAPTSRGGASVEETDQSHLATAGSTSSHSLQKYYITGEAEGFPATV

`[2H]C([2H])([2H])[C@H](N)Cc1ccccc1`: the Potency result in test [1], in test [3], in test [4], in test [5], in test [6] and in test [7] was “inactive” in each case. Moreover, the Potency entry in test [8], in test [9], in test [10], in [11], in test [12] and in test [13] was “inactive” in each case. The Potency entry in [14], in test [15] and in test [16] was “inactive” throughout. Besides, the outcome in test [2] was inactive.
As to `CNC(=O)Oc1ccccc1C(=O)Nc1ccccc1`, the Potency entry in [1], in test [3], in test [4], in [18], in [5] and in test [8] was “inactive” in each case. Also, the Potency result in [9], in test [10], in [11], in [12] and in test [14] was “inactive” throughout. Moreover, the result in test [2] and in test [17] was inactive. Also, the Potency in [6] was 29.8 µM (active); in test [15], 14.1 µM (active); in test [16], 22.4 µM (active).
For `CCC(=O)O[C@]1(c2ccccc2)CCN(C)C[C@H]1C`, the Potency entry in [1], in [3], in test [4], in [18], in [5] and in test [8] was “inactive” each time. Moreover, the Potency entry in test [10], in test [11], in test [12], in test [13], in [14] and in test [15] was “inactive” in each case. The Potency result in [16] was “inactive”. Besides, the call in test [2] and in [17] was inactive. The Potency in test [6] was 21.1 µM (active).
Regarding `CCC1(c2ccccc2)C(=O)NC(=O)N(C)C1=O` (stereo unspecified), in test [16], the Potency entry is “inactive”.
The same measure, in the same setting: then `CN1c2ccccc2C(NCCCCCCC(=O)O)c2ccc(Cl)cc2S1(=O)=O` (stereo unspecified), with 7.94 µM (active).
As for `COc1cc([C@@H]2c3cc4c(cc3[C@H](O)[C@H]3COC(=O)[C@H]23)OCO4)cc(OC)c1OC`, the Potency entry in [19] and in test [20] was “inactive” throughout.
As to `C[C@]12C[C@H]3S[C@H]3C[C@@H]1CC[C@@H]1[C@@H]2CC[C@]2(C)[C@@H](O)CC[C@@H]12`, the Potency result in [1], in [3], in [4], in test [18], in test [5] and in test [7] was “inactive” in each case. Further, the Potency result in test [9], in [10], in [11], in test [14], in [15] and in [16] was “inactive” each time. For the same compound, the call in test [2] and in [17] was inactive. Also, the figures for the Potency in test [12] and in test [13] were 0.256 µM [inconclusive] (active) and 0.143 µM (active), respectively.
In the case of `COC(=O)[C@]12CCC(C)(C)C[C@H]1[C@H]1C(=O)C=C3[C@@]4(C)C=C(C#N)C(=O)C(C)(C)[C@@H]4CC[C@@]3(C)[C@]1(C)CC2`, the Potency in test [1] is 1.33 µM (active); in test [5], 1.07 µM (active); in [8], 4.25 µM (active); in [9], 1.68 µM (active); in test [11] it was 3.38 µM (active); in test [12], 3.01 µM [inconclusive] (active). Besides, the Potency result in test [3] and in [4] was “inactive” throughout. Also, the compound was called inactive in test [17].
Consider `CC1(C)C(C=C(Cl)Cl)C1C(=O)OCc1cccc(Oc2ccccc2)c1` (stereo unspecified), for which the Potency result in test [19] and in [20] was “inactive” in each case.
For the compound `CCN(CC)/[N+]([O-])=N/O`, the Potency entry in test [1], in test [3], in [18], in [5], in test [9] and in test [10] was “inactive” in each case. In [11], the Potency result is “inactive”. The result in test [2] and in test [17] was inactive.
As for `C[C@@H](N)C(=O)c1ccccc1`, the Potency result in test [1], in [3], in test [4], in [6], in [7] and in test [8] was “inactive” each time. Also, the Potency result in test [9], in test [10], in test [12], in test [13] and in test [14] was “inactive” in each case. In addition, the outcome in test [2] and in test [17] was inactive.
